These results are taken from PubChem BioAssay (NCATS).

Records with an inconclusive call do not appear. Calls of active or inactive are those of the source. Unless noted, calls follow the shape of the dose curve; as a rule, active = well fitted curve in the direction sought with a large enough effect; inconclusive = small, poorly fitted or top-dose-only effect, or another doubt; inactive = no such curve, though single readings can be large; an effect the other way counts as inactive or inconclusive.

Test [1] in a line: HPAF-II 24hr Apoptosis Induction qHTS against the NCATS CANVASS Library (AID 1347356). Also: 0% is about no effect. In outline: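 Luminescent caspase-3/7 signal (DEVD substrate, Caspase-Glo) served as read-out, taken 15 min after reagent addition to HPAF-II cells exposed 24 h to compounds.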
Background: In qHTS, concentration-response curves come from the screen itself.

Test [2] in a line: HEK293 18hr Apoptosis Induction qHTS against the NCATS CANVASS Library (AID 1347357). Also: 0% is about no effect. The method, boiled down:
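Caspase-3/7 luminescence (DEVD substrate, Caspase-Glo) after 18 h compound exposure of HEK293 cells, 500 cells/well; 11-point series; doxorubicin titration as control.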

The nature of test [3]: HPAF-II 12hr Apoptosis Induction qHTS against the NCATS CANVASS Library (AID 1347358). Also: 0% is about no effect. In outline: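 500 HPAF-II cells/well; cmpds 11-pt; 12 hr, 37 degrees C/5% CO2; Caspase-Glo 3/7 added, 15 min RT dark; luminescence read. Doxorubicin titration as control.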
Test [4] is described as follows: HPAF-II 18hr Apoptosis Induction qHTS against the NCATS CANVASS Library (AID 1347360). Also: 0% is about no effect. In outline:
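Caspase-Glo 3/7 luminescence (DEVD substrate) after 15 min RT; HPAF-II, 500 cells/well, 18 h compound exposure at 37 degrees C, qHTS series; doxorubicin control 0.1nM - 4uM.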

Test [5] can be described thus: HEK293 12hr Apoptosis Induction qHTS against the NCATS CANVASS Library (AID 1347361). Also: 0% is about no effect. In outline:
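500 HEK293 cells/well; cpds pin-transferred, 11-pt conc series; 12 h, 37 degrees C/5% CO2; Caspase-Glo 3/7 added, 15 min RT dark; luminescence.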

Test [6] is described as follows: qHTS for ATAD5 Agonist screened against the NCATS CANVASS Library (AID 1347367). Also: 0% is about no effect. In outline: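 Luminescence read-out: ATAD5-driven luciferase in stably transfected HEK 293T cells, which rises post-transcriptionally with DNA damage. Cells were exposed 16hr at 37C to test compound; a CellTiter-Fluor fluorescence read (1hr) measured viability first.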
Test [7] can be described thus: J3T Cancer Cell Toxicity qHTS against the NCATS CANVASS Library (AID 1347371).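 Also: J3T is a canine glioma cancer cell line seeded at 500 cells per well; series mostly up to about 46 µM; % is scaled to controls: 0 for no effect and ±100 for the full control effect.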 The method, boiled down:
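Cells plated at 500 per well, compounds pin-transferred, plates incubated 72 hr at 37C, then CellTiterGlo added and luminescence read to measure ATP content.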

Test [8] has as its target Nuclear receptor subfamily 1 group I member 3 (Homo sapiens) (UniProt Q14994). In words: qHTS for Constitutive Androstane Receptor (CAR) Agonist screened against the NCATS CANVASS Library (AID 1347373).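 Also: every well also contained 1.5 µM PK11195 alongside the test compound; 0% is about no effect.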 The method, boiled down: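 HepG2-hCAR-CYP2B6 cells, 2500/well, attached 4hr; cpd + PK11195 1.5uM final; 24hr 37C 5% CO2. CellTiter-Fluor viability read, then ONE-Glo luminescence for CAR activation.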

Test [9] is described as follows: qHTS for Hypoxia signaling pathway (HIF-1) agonists against the NCATS CANVASS Library (AID 1347375). Also: 0% is about no effect. In outline: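 ME-180 HRE-bla reporter cells; 2,000/well, 0.5% dialyzed FBS; cpd added after 5 h, 17 h 37C/5% CO2; CCF4-AM 2 h RT; FRET 460/530 nm; CellTiter-Glo viability same wells, 30 min.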
The nature of test [10]: DH5-alpha competent E. coli microbial cell viability qHTS against the NCATS CANVASS Library (AID 1347377). The settings on record: outcome: dose series up to 46.1 µM unless noted. The method, boiled down: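 qHTS, 11-pt; E. coli DH5-alpha, 0.2 OD; o/n 37C/5% CO2; BacTiter-Glo, 20 min RT; luminescence.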
Test [11] can be described thus: qHTS for H2AX Agonists against the NCATS CANVASS Library (AID 1347378). Also: 0% is about no effect. In outline:
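TR-FRET readout (ex 320 nm, em 665/620 nm ratio) of phospho-H2AX (S139) in CHO-K1 lysates. Cells treated 3 hr at 37C with compound titration, 0.76% DMSO; lysis 30 min, antibody detection 24 hr at RT.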

A short description of test [12]: Inflammasome Signaling qHTS Counterscreen: IL-1-beta AlphaLISA counterscreen against the NCATS CANVASS Library (AID 1347381).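 Also: cell-free check with purified IL-1β in medium and no THP-1 cells; series mostly up to about 57 µM; 0% is about no effect.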 In outline: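 Cell-free interference check: compounds added to medium spiked with 4 pg purified IL-1β. Anti-IL-1β acceptor beads (6 ug/mL) with 0.6 nM biotinylated antibody added for 1 h at RT, then streptavidin donor beads (24 ug/mL) for 30 min in the dark. AlphaLISA read at 680/615 nm.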

Test [13] is described as follows: Cytotoxicity qHTS for assessment of Hepg2 cells membrane integrity screened against the NCATS CANVASS Library (AID 1347387). In outline: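 qHTS, 11-pt conc. series, 0.59 nM - 46 uM final; HepG2 2000 cells/well, overnight attachment; 5 hr compound exposure 37C/5% CO2; CytoTox-ONE, 10 min RT; fluorescence ex560/em590 = LDH from damaged membranes.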
Test [14] can be described thus: qHTS for activators of dead-cell proteases activity screened against the NCATS CANVASS Library (AID 1347392).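 Also: luminescence from protease leaking out of membrane-damaged cells cleaving impermeant substrate; 0% is about no effect; rising signal means more cytotoxicity.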 The method, boiled down: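 HepG2 cells (2000/well) attached 18 h at 37C, then exposed 5 h to compounds (11-point qHTS). Dead-cell protease activity read as luminescence from cell-impermeant AAF-aminoluciferin substrate after 15 min at room temperature.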

For test [15], the target named is Luciferin 4-monooxygenase (Photinus pyralis) (UniProt P08659). The test can be described thus: Firefly luciferase counterscreen qHTS: Assay Interference Panel against the NCATS CANVASS Library (AID 1347363). Also: series mostly up to about 57 µM; 0% is about no effect. The method, boiled down: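 Purified P. pyralis luciferase was added to compounds (11-point series) preincubated 15 min at room temperature with substrate containing 0.013 mM D-luciferin and 0.013 mM ATP; luminescence was read after 5 min.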
On the technique in general: A counterscreen serves to expose hits that act by an unwanted route or on another target.

Test [16] is described as follows: qHTS drug screen for cell cycle checkpoint inhibitors in PARPi-resistant BRCA-mutant ovarian cancer cell lines. (AID 1963452; calls by dose curve; also: potency is read from the fitted curve at half-maximal effect). The following applies: PEO1/OlaR viability, CellTiter-Glo luminescence, 96 h; for Z-AUC: stronger effect = lower value. In outline: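 PEO1, PEO4 and PEO1/OlaR ovarian cancer cells, 600 per well, exposed 96 h at 37C to a dilution series. Viability read by CellTiter-Glo luminescence, normalized to DMSO and empty wells; activity summarized as Z-AUC.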

[17] abbreviates: measured here: PEO1 parental Z-AUC.

Nuclear receptor subfamily 1 group I member 3 (Homo sapiens), sequence (Q14994 whole entry, looked up): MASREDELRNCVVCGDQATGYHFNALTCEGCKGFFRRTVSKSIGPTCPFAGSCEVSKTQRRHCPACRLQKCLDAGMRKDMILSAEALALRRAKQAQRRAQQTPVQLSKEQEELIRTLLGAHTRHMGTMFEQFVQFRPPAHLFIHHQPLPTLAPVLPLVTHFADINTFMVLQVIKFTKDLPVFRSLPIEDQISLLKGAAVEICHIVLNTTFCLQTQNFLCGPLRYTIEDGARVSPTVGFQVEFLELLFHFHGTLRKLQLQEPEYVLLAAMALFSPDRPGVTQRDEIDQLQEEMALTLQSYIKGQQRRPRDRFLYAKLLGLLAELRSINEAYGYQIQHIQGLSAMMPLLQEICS
Luciferin 4-monooxygenase (Photinus pyralis), sequence (P08659 whole entry, looked up): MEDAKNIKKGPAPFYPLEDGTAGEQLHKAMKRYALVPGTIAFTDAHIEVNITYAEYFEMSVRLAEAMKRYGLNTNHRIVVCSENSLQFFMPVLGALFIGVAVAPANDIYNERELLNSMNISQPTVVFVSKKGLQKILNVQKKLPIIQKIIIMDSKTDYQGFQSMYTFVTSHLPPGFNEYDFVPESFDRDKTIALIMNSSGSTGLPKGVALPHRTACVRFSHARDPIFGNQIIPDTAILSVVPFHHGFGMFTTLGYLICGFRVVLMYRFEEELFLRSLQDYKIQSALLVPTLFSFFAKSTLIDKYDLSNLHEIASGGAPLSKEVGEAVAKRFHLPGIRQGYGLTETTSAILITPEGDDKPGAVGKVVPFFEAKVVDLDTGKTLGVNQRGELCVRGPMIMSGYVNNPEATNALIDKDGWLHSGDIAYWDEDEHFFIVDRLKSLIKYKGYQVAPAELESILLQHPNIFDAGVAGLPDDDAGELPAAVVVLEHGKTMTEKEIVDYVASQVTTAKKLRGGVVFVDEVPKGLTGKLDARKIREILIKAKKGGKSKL

`COC1=C(C2=C(OC)C(=O)c3cc4c(c(O)c3C2=O)C(=O)O[C@H](C)C4)C(=O)c2c(cc3c(c2O)C(=O)O[C@H](C)C3)C1=O`: the compound was called inactive in test [1], in test [2], in test [3], in test [4], in test [5] and in test [9]. Further, the compound was classed as inactive in test [12], in test [13] and in test [14]. In addition, the Potency result in test [6], in test [7], in test [8] and in test [11] was “inactive” throughout. Besides, the outcome in test [10] was “inactive [at 15.4 µM]”.
As for `CC[C@H]1CN2CCc3c([nH]c4cccc(OC)c34)[C@@H]2C[C@@H]1/C(=C\OC)C(=O)OC`, the compound was classed as inactive in test [1], in test [2], in [3], in [4], in [5] and in test [9]. In addition, the outcome in test [10], in test [12], in test [13] and in [14] was inactive. Also, the Potency result in [15], in test [6], in test [7], in [8] and in test [11] was “inactive” throughout.
On to `CC[C@]12C=CCN3CC[C@]4(C(=C(C(=O)OC)C1)Nc1ccccc14)[C@@H]32`, for which the compound was called inactive in [1], in [2], in test [3], in test [4], in [5] and in [9]. In addition, the result in test [10], in [12], in test [13] and in [14] was inactive. Moreover, the Potency result in [15], in test [6], in [7], in test [8] and in test [11] was “inactive” in each case.
Regarding `C/C=C1/CN2CC[C@]34C(=C(C(=O)OC)[C@H]1C[C@H]23)Nc1ccccc14`, the result in test [1], in test [2], in test [3], in test [4], in [5] and in [9] was inactive. Further, the compound was called inactive in test [10], in test [12], in [13] and in test [14]. Also, the Potency result in test [15], in [6], in test [7], in test [8] and in test [11] was “inactive” throughout.
Regarding `CC(N[C@H]1C[C@@H]1c1ccccc1)c1ccc2c(c1)OCCO2` (stereo not given in full), the Z-AUC in test [16] is -0.77 (inactive); in [16] (setting [17]), 0.195; in [16] (measured here: PEO4 Z-AUC), -0.131.
On to `CC(=O)O[C@@]12CO[C@@H]1C[C@H](O)[C@@]1(C)C(=O)[C@H](O)C3=C(C)[C@@H](O)C[C@@](O)([C@@H](OC(=O)c4ccccc4)[C@H]21)C3(C)C`, for which the Z-AUC is 1.05 (inactive) in test [16], 0.322 in [16] (setting [17]) and 0.492 in test [16] (measured here: PEO4 Z-AUC).
For `O=C(CBr)N1CC([N+](=O)[O-])([N+](=O)[O-])C1` the same measures were 1.13 (inactive), 0.0375 and 1.
For `COC[C@H]1OC(=O)c2coc3c2[C@@]1(C)C1=C(C3=O)[C@@H]2CC[C@H](O)[C@@]2(C)C[C@H]1OC(C)=O` the same measures were 0.029 (inactive), -0.102 and 0.779.
For `COc1cc(C)[nH]c(=O)c1CNC(=O)c1c(C)n([C@H](C)C2CCN(CC(F)(F)F)CC2)c2ccccc12` the same measures were 1.18 (inactive), 0.708 and 0.343.
Take `CC(C)(NC(=O)O[C@@H]1CN2CCC1CC2)c1csc(-c2ccc(F)cc2)n1`: the Z-AUC in [16] is 1.16 (inactive); in test [16] (setting [17]), 0.982; in test [16] (measured here: PEO4 Z-AUC), 1.29.
For `COC(=O)[C@@]12OC[C@]34[C@H]([C@@H](O)[C@@H]1O)[C@@]1(C)CC(=O)C(O)=C(C)[C@@H]1C[C@H]3OC(=O)[C@H](OC(=O)/C=C(\C)C(C)C)[C@@H]24`, in test [16], the Potency was 174 nM (active). Also, the Z-AUC in test [16] (setting [17]) is -2.46; in test [16] (measured here: PEO4 Z-AUC), -2.64.
